Reference: article PMC4336329 (PLoS ONE, 2015)
The campaign covered roughly 310,000 compounds. About 14,000 (4.5%) showed an effect of 50% or more. Effects have a minus sign here. What follows is part of a selection rich in strong results, with near analogues and random picks from the rest.

These molecules were tested against human ether-à-go-go-related gene (hERG) potassium channel (human, UniProt Q12809) (assay: primary screen, population patch clamp on CHO cells stably expressing hERG; higher = less effect of the substance).
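Also: peak tail current of the secondary pulse compared with the same well before compound.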

Sequence of human ether-à-go-go-related gene (hERG) potassium channel (Q12809 whole entry, looked up): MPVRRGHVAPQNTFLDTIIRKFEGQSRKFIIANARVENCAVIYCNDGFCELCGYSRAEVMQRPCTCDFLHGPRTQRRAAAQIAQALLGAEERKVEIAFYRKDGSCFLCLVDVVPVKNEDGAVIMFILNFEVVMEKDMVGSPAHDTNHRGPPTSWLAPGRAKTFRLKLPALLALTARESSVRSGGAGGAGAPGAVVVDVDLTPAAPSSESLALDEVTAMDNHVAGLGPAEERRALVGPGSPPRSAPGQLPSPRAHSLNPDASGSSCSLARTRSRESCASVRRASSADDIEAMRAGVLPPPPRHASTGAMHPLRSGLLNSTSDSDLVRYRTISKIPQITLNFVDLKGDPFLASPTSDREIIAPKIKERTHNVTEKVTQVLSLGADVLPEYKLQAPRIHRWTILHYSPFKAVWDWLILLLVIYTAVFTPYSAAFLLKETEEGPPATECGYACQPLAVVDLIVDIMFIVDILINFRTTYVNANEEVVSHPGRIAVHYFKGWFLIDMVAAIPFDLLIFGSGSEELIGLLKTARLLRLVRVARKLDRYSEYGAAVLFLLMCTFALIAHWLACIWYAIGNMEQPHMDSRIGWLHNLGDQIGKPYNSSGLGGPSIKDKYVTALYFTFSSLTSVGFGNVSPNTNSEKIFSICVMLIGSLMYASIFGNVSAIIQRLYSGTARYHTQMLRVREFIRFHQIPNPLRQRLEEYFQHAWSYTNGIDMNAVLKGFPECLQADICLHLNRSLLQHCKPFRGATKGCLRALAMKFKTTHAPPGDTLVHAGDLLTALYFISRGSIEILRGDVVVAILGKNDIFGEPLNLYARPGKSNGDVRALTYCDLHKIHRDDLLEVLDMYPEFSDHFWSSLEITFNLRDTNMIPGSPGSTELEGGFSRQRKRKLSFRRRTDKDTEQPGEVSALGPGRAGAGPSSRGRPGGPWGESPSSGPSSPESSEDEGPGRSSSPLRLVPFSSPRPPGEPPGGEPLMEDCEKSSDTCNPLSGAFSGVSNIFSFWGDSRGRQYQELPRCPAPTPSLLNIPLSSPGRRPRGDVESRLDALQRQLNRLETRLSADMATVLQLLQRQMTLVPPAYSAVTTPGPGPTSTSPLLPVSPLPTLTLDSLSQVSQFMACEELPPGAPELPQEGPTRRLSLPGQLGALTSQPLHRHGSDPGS

Structure (SMILES) | hERG current change (%, negative = inhibition) at 10uM
O=C(Nc1ncccc1O)c1cccc(S(=O)(=O)NCc2ccccc2)c1 | -20.3%
O=C(Nc1ccnn1C1CCN(C(=O)c2cc(Cl)ccc2F)CC1)C1CCOC1 (centres unmarked) | 23.6%
CC(=O)c1ccc(C(=O)N(CCN(C)C)c2nc3c(Cl)cccc3s2)cc1.Cl | -48.6%
CN(CC(=O)N1CCCCCC1)S(=O)(=O)c1ccc(Br)s1 | -9.92%
O=C(Nc1ccc2c(c1)OCCO2)c1ccc(S(=O)(=O)N2CCCCC2)cc1 | 4.38%
O=C(CCNc1ccc(Cc2ccncc2)cc1)c1cccc([N+](=O)[O-])c1 | 11%
CN(C)/C=C/C(=O)c1ccc2noc(-c3ccccc3)c2c1 | -62.6%
CC1CN(CCOCCSc2ccccc2)CC(C)O1.Cl (centres unmarked) | -14.9%
Clc1ccc2nnnc(-c3ccccc3)c2c1 | -9.98%
CCCCn1c(N)c(N(CC(C)C)C(=O)c2ccc(-c3ccc(Cl)cc3)o2)c(=O)[nH]c1=O | 1.07%
COc1ccc(CCc2nnc(CCC(=O)N(C)Cc3ccnc4ccccc34)o2)cc1 | -37.7%
COc1ccc2c(c1)[nH]c1c(=O)n(CCN(C)C)cnc12 | -34.1%
CC(OC(=O)C1CCN(S(=O)(=O)c2ccccc2)CC1)C(=O)Nc1ncc(Cl)cc1Cl (centres unmarked) | -64%
COc1ccc(NS(=O)(=O)c2cc3c(cc2C)NC(=O)CO3)c(OC)c1 | -15.3%
COc1ccccc1-c1nnc2sc(COc3ccc(Cl)cc3)nn12 | -37.8%
CN(C)CC(NC(=O)c1cccc(S(=O)(=O)Nc2ccc3c(c2)OCO3)c1)c1ccccc1 (centres unmarked) | -14.8%
COc1ccc(NS(=O)(=O)c2cc(NC(=O)c3ccc(=O)[nH]n3)ccc2N2CCOCC2)cc1 | -23.2%
Cc1sc(NC(=O)c2ccco2)c(CN2CCN(c3ccccc3)CC2)c1C | 7.18%
Cc1ccc(N2CC(NS(=O)(=O)c3cc(F)ccc3F)CC2=O)cc1C (centres unmarked) | -6.74%
O=C(CN(c1ccccc1)S(=O)(=O)c1ccccc1)Nc1ccc(F)cc1 | 22.6%
O=C(C1CCCN(S(=O)(=O)c2cccs2)C1)N1CCC(N2CCCCC2)CC1 (centres unmarked) | -61.7%
COc1ccc(N2CCN(C(=O)C3CCN(C(=O)c4ccc([N+](=O)[O-])cc4)CC3)CC2)cc1 | -69%

Structure (SMILES) | hERG current change (%, negative = inhibition) at 10uM
COc1cc(OC)cc(C(=O)N2CCN(c3ccccc3F)CC2)c1 | -11.6%
Cl.O.O=c1c2ccccc2nc2n1CC/C2=C/N1CCN(c2cccc(C(F)(F)F)c2)CC1 | -28%
CN(C)S(=O)(=O)c1ccc(Cl)c(NC(=O)CN2CCN(Cc3ccc4c(c3)OCO4)CC2)c1 | -64.6%
COc1c(C=O)cc2c3c1CCCN3CCC2 | 23.3%
CN(CCO)c1nc(N)c2c(N)nc3c(c2c1C#N)CC(=O)N3C1CCCC1 | -63.5%
Clc1ncccc1-c1nnn(-c2ccccc2)n1 | 15.1%
Cc1sc2ncnc(N3CCC(C(=O)NNC(=O)c4ccc(Cl)cc4)CC3)c2c1C | -11.2%
COc1ccccc1C(=O)NCCSCc1ccccc1Cl | -15.4%
COc1ccc(Nc2nc(-c3cccs3)cs2)c(OC)c1 | 4.09%
Cc1ccc(S(=O)(=O)NCc2ccc(C(=O)N3CCN(c4ccccn4)CC3)cc2)cc1 | -33.6%
Cc1ccc(C2Nc3ccccc3NC3=C2C(=O)CC(C)(C)C3)c(O)c1 (centres unmarked) | 3.15%
COc1cc(CNCc2ccccn2)ccc1OCc1c(Cl)cccc1Cl.Cl | -51.5%
CC1CN(S(=O)(=O)c2ccc(C(=O)Nc3sccc3C(N)=O)cc2)CC(C)O1 (centres unmarked) | -10.8%
COc1cccc2c(=O)cc(C)n(CC(=O)Nc3ccc(C)c(C)c3)c12 | -5.88%
CCNC(=S)Nc1ccc(Cc2ccncc2)cc1 | -4.01%
COc1ccc(N2CCN(C(=O)C3CCCN(S(=O)(=O)c4ccc(F)cc4)C3)CC2)cc1 (centres unmarked) | -39.2%
Cc1ccc(SCC(=O)c2cc(C)c(O)c(C)c2)cc1 | -3.19%
OCC1CCCN1C(=S)Nc1ccccc1 (centres unmarked) | 3.84%
COc1ccc(C(=O)c2c[nH]c(C(=O)NCc3cccnc3)c2)cc1 | -12.7%
C=CCc1c(C)nc(C)nc1N/N=C/c1ccccc1 | -19.2%
O=C(c1ccco1)N1CCN(Cc2cc(=O)c(OCc3ccc(F)cc3)co2)CC1 | -62.2%
CCCCn1c(SCC(=O)NC(C)CC)nc2ccc(N3CCOCC3)cc2c1=O (centres unmarked) | -12.8%
